activity, negative = cell killing data for 32 compounds are collected here from PubChem BioAssay (NCATS).

Several values for one entry are separate records, joined by “and”; a condition that tells them apart may be missing. Equal values may be shown once. Inconclusive results are not listed. Where a structure was tested more than once in an assay, its records may differ in their call. Activity calls are given as the source filed them. The call rests on the fitted dose curve; in most records, active means well fitted inhibition curve with a large enough effect; inconclusive means small, poorly fitted or top-dose-only effect; inactive means flat fitted curve, though single readings scatter.
On the % scale 0 is the no-effect control and ±100 the full control effect.

One test in a line: Drug repurposing screens with cells derived from glioblastoma tumor samples (AID 1345199). Further: nearly all actives have a fitted effect of over 40% in size. The settings on record: GBM patient neurospheres viability, ATP luminescence, 48 h; at 45.9 µM (top of the series); tumour line B. In outline:
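Four patient lines of CD133+ GBM neurospheres were screened at several concentrations; hits were retested in those lines plus three slower-growing GBM lines, using 48-hour treatment and ATP-based viability.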
Consider `O=C(O)Cc1ccccc1Oc1ccc(Cl)cc1Cl`, for which the activity, negative = cell killing was -7.43% (inactive). Still for that read-out and setting: the value for `C[N+](C)(CCOc1ccccc1)Cc1cccs1` was -1.12% (inactive); that for `CC(=O)CC/C=C(\C)CC/C=C(\C)CC/C=C(\C)CCC=C(C)C` was -12.4% (inactive).

`CN(CC1(C)CCCO1)S(=O)(=O)c1ccc(Cl)c(S(N)(=O)=O)c1` (centres undefined): the activity, negative = cell killing was -9.01% (inactive).

For `CCCCCC1Nc2cc(C(F)(F)F)c(S(N)(=O)=O)cc2S(=O)(=O)N1` (centres undefined), the activity, negative = cell killing is -8.57% (inactive).

Consider `CC(=O)N(CC(O)CO)c1c(I)c(C(=O)NCCO)c(I)c(C(=O)NCC(O)CO)c1I` (centres undefined), for which the activity, negative = cell killing was -10.8% (inactive).

Turning to `COc1cc(C(=O)OC(COCCC(C)C)CN2CCOCC2)cc(OC)c1OC` (centres undefined), the activity, negative = cell killing is -6.94% (inactive).

Consider `CO/N=C(/C(=O)N[C@@H]1C(=O)N2C(C(=O)[O-])=C(C[n+]3ccn4ncccc43)CS[C@H]12)c1nsc(N)n1`, for which the activity, negative = cell killing is -6.03% (inactive) and -3.53% (inactive). For the compound `CC(=O)Nc1ccc(S(=O)(=O)Nc2cc(C)on2)cc1`, the activity, negative = cell killing was 4.82% (inactive). Still for that read-out and setting: the value for `C[N+]1(CC2COC(c3ccccc3)(c3ccccc3)O2)CCCCC1` (centres undefined) was -10.9% (inactive); that for `Cn1cc(S(C)=O)c(=O)c2ccc(F)cc21` (centres undefined) was -9.03% (inactive). Take `CC(CCc1ccc2c(c1)OCO2)NN` (centres undefined): the activity, negative = cell killing was -11.1% (inactive). The same measure, in the same setting: the value for `CO[C@]1(NC(=O)CSC(F)F)C(=O)N2C(C(=O)O)=C(CSc3nnnn3CCO)CO[C@H]21` was 4.83% (inactive); that for `O=C(COCCOCCOCC(=O)Nc1c(I)cc(I)c(C(=O)O)c1I)Nc1c(I)cc(I)c(C(=O)O)c1I` was -4.03% (inactive); that for `O=S(=O)(O)c1ccc2nc(-c3ccccc3)[nH]c2c1` was -3.28% (inactive). In the case of `CCc1cc(S(=O)(=O)O)c2cc(C(C)C)cccc1-2`, the activity, negative = cell killing was -10.8% (inactive). The same measure, in the same setting: for `O=C(Oc1ccccc1)c1ccccc1O` the value was -4.53% (inactive); for `Cc1cccc(N(C)C(=S)Oc2ccc3c(c2)CCC3)c1`, -19.8% (inactive); for `N#C/C(=C1/SC[C@@H](c2ccc(Cl)cc2Cl)S1)n1ccnc1`, -20.5% (inactive) and -14.1% (inactive). The same measure, in the same setting: the value for `CC(=O)OCC(=O)Nc1cc(C#N)cc(NC(=O)COC(C)=O)c1Cl` was -11% (inactive).

For `Nc1c(NC/C=C\COc2cc(CN3CCCCC3)ccn2)c(=O)c1=O`, the activity, negative = cell killing was -4.69% (inactive). As for `C[C@@H](C1=C(CCN(C)C)Cc2ccccc21)c1ccccn1`, the activity, negative = cell killing was -18.9% (inactive).

As to `CC1CC(=O)NN=C1c1ccc(NCC(C)(C)NCC(O)COc2cc(Cl)ccc2C#N)cc1` (centres undefined), the activity, negative = cell killing is -23.3% (inactive).

In the case of `O=C1[C@@H]2[C@H]3CC[C@H](C3)[C@@H]2C(=O)N1CCCCN1CCN(c2ncccn2)CC1`, the activity, negative = cell killing is -7.9% (inactive). With `C[C@]12CCC(=O)C=C1CC[C@@H]1[C@@H]2[C@@H](O)C[C@@]2(C)[C@H]1CC[C@]2(O)C(=O)COC(=O)CCC(=O)O`, the activity, negative = cell killing was -2.56% (inactive). Same read-out and setting: the value for `O=[N+]([O-])c1nccn1CO[C@@H](CO)[C@H](O)CO` was -1.15% (inactive). On the same count and under the same terms, for `OC[C@]1(O)OC[C@@H](O)[C@H](O)[C@@H]1O` the value was 6.45% (inactive); for `CCN(CC)CCNC(=O)c1ccc(NS(C)(=O)=O)cc1`, -2.38% (inactive); for `CC(=O)O[C@@H]1C(=O)O[C@@H]2[C@H]1OC(=O)[C@@H]2OC(C)=O`, -13.4% (inactive). `CCOC(=O)NNc1nncc2ccccc12`: the activity, negative = cell killing is -5.14% (inactive). On the same count and under the same terms, the value for `COc1cc(C(=O)NC2CCCNC2)cc(OC)c1OC` (centres undefined) was -2.35% (inactive).

The test is the same for the next values; noted with them: GBM patient neurospheres viability, ATP luminescence, 48 h; at 45.9 µM (top of the series); tumour line D.
On to `O=C(O)Cc1ccccc1Oc1ccc(Cl)cc1Cl`, for which the activity, negative = cell killing was -9.2% (inactive). Same read-out and setting: for `C[N+](C)(CCOc1ccccc1)Cc1cccs1` the value was -8.83% (inactive); for `CC(=O)CC/C=C(\C)CC/C=C(\C)CC/C=C(\C)CCC=C(C)C`, -10.7% (inactive); for `CN(CC1(C)CCCO1)S(=O)(=O)c1ccc(Cl)c(S(N)(=O)=O)c1` (centres undefined), -23.5% (inactive). On the same count and under the same terms, the value for `CCCCCC1Nc2cc(C(F)(F)F)c(S(N)(=O)=O)cc2S(=O)(=O)N1` (centres undefined) was -19.1% (inactive); that for `CC(=O)N(CC(O)CO)c1c(I)c(C(=O)NCCO)c(I)c(C(=O)NCC(O)CO)c1I` (centres undefined) was 12.9% (inactive).

For the compound `COc1cc(C(=O)OC(COCCC(C)C)CN2CCOCC2)cc(OC)c1OC` (centres undefined), the activity, negative = cell killing is -4.84% (inactive). With `CO/N=C(/C(=O)N[C@@H]1C(=O)N2C(C(=O)[O-])=C(C[n+]3ccn4ncccc43)CS[C@H]12)c1nsc(N)n1`, the activity, negative = cell killing was -11.1% (inactive) and -14% (inactive). On the same count and under the same terms, for `CC(=O)Nc1ccc(S(=O)(=O)Nc2cc(C)on2)cc1` the value was -21% (inactive); for `C[N+]1(CC2COC(c3ccccc3)(c3ccccc3)O2)CCCCC1` (centres undefined), -20.2% (inactive); for `Cn1cc(S(C)=O)c(=O)c2ccc(F)cc21` (centres undefined), -4.06% (inactive).

With `CC(CCc1ccc2c(c1)OCO2)NN` (centres undefined), the activity, negative = cell killing was -1.96% (inactive).

On to `CO[C@]1(NC(=O)CSC(F)F)C(=O)N2C(C(=O)O)=C(CSc3nnnn3CCO)CO[C@H]21`, for which the activity, negative = cell killing is -21.2% (inactive). For the compound `O=C(COCCOCCOCC(=O)Nc1c(I)cc(I)c(C(=O)O)c1I)Nc1c(I)cc(I)c(C(=O)O)c1I`, the activity, negative = cell killing is -4.14% (inactive). On the same count and under the same terms, the value for `O=S(=O)(O)c1ccc2nc(-c3ccccc3)[nH]c2c1` was -9.15% (inactive); that for `CCc1cc(S(=O)(=O)O)c2cc(C(C)C)cccc1-2` was -10.6% (inactive); that for `O=C(Oc1ccccc1)c1ccccc1O` was 13.5% (inactive). On the same count and under the same terms, the value for `CC(=O)OCC(=O)Nc1cc(C#N)cc(NC(=O)COC(C)=O)c1Cl` was -1.03% (inactive); that for `Nc1c(NC/C=C\COc2cc(CN3CCCCC3)ccn2)c(=O)c1=O` was -28.9% (inactive); that for `CC1CC(=O)NN=C1c1ccc(NCC(C)(C)NCC(O)COc2cc(Cl)ccc2C#N)cc1` (centres undefined) was -27.2% (inactive). On the same count and under the same terms, for `C[C@]12CCC(=O)C=C1CC[C@@H]1[C@@H]2[C@@H](O)C[C@@]2(C)[C@H]1CC[C@]2(O)C(=O)COC(=O)CCC(=O)O` the value was -26.6% (inactive); for `O=[N+]([O-])c1nccn1CO[C@@H](CO)[C@H](O)CO`, -7.16% (inactive); for `OC[C@]1(O)OC[C@@H](O)[C@H](O)[C@@H]1O`, -1.03% (inactive). For the compound `CCN(CC)CCNC(=O)c1ccc(NS(C)(=O)=O)cc1`, the activity, negative = cell killing was -14.7% (inactive).

As for `CC(=O)O[C@@H]1C(=O)O[C@@H]2[C@H]1OC(=O)[C@@H]2OC(C)=O`, the activity, negative = cell killing is 5.03% (inactive). Same read-out and setting: for `CCOC(=O)NNc1nncc2ccccc12` the value was -7.16% (inactive); for `C[N+]1(C)CCC(OC(=O)C(O)(c2ccccc2)C2CCCC2)C1` (centres undefined), -7.1% (inactive). The same measure, in the same setting: the value for `COc1cc(C(=O)NC2CCCNC2)cc(OC)c1OC` (centres undefined) was -10.6% (inactive).
